Here are results for 102 compounds from PubChem BioAssay AID651660 (Broad Institute, 2012).

In general, inhibition refers to the change of the read-out against control, counted positive when it falls.

Among all 1,900 compounds or so, about 15 (0.8%) were called active.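 How the source made its calls: active means every replicate shows at least 50% inhibition; inconclusive means mean inhibition at least 50% but some replicate below; inactive means the rest.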 This excerpt belongs to a sample that is enriched for actives.

For the assay, the target named is DNA repair protein RAD52 homolog (Homo sapiens) (UniProt P43351). Put plainly: RAD52 ssDNA annealing inhibitors, primary screen, biochemical, FRET, single point (AID 651660).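 Further: 0% = median of neutral control wells and 100% = median of positive control wells.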 The following applies: Recombinant RAD52 ssDNA annealing, FRET fluorescence, 30 min; at 18.7 µM; stronger effect = higher value.
Sequence of DNA repair protein RAD52 homolog (Homo sapiens) (P43351 whole entry, looked up): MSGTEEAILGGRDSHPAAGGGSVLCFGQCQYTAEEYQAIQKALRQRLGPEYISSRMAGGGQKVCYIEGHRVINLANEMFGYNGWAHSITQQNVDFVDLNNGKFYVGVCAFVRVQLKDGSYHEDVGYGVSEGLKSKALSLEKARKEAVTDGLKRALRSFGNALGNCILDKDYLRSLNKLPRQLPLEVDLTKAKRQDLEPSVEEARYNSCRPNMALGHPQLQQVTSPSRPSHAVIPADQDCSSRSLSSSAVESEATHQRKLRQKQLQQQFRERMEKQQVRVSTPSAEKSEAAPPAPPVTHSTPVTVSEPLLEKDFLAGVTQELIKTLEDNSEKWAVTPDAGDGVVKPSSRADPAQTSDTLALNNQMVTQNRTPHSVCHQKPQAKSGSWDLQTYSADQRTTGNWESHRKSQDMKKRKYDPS
Regarding `Cc1ccc2nc(NC3=NC(CC(=O)O)C(=O)N3)nc(C)c2c1` (configuration not stated), the inhibition is 7.8% (inactive). For the compound `CSc1cccc(NC(=O)/C=C/c2ccccc2)c1`, the inhibition was 5.27% (inactive). The result for `CCOc1ccccc1Oc1coc2cc(OCC(=O)O)ccc2c1=O` reads -12.3% (inactive); that for `CN(C)c1ccc(C(CN)c2c[nH]c3ccccc23)cc1` (configuration not stated), -2.21% (inactive); that for `COc1ccc(C2NC(=O)c3ccccc3O2)c(OC)c1OC` (configuration not stated), -1.29% (inactive). As for `COc1ccc(C2C3=C(CC(C)(C)CC3=O)N(C)C3=C2C(=O)CC(C)(C)C3)cc1`, the inhibition was -13.9% (inactive). For the compound `Clc1ccc(OCCCN2CCCCC2)c(Br)c1`, the inhibition is 5.3% (inactive).

On to `Nc1c2c(nc3ccccc13)CCCC2`, for which the inhibition was 18.1% (inactive). On to `CN(C)CCCN1c2ccccc2CCc2ccc(Cl)cc21`, for which the inhibition was 16% (inactive). Regarding `Cc1cnc(C(=O)N2CCCC(C(=O)c3ccc(Cl)cc3C)C2)cn1` (configuration not stated), the inhibition was 3.18% (inactive). In the case of `Cc1ncc(C(=O)O)c(C(=O)O)c1N`, the inhibition is -18.8% (inactive).

For the compound `Cc1ccc2c(ccc(=S)n2C)c1`, the inhibition was -5.88% (inactive). With `CCOC(=O)c1cnc2ccc(C(=O)OC)cc2c1Nc1ccc2c(c1)OCCO2`, the inhibition was 0.862% (inactive). For `CN1CCc2c(n(CC(O)CN(CCO)CCO)c3ccccc23)C1=O` (configuration not stated), the inhibition was 11.3% (inactive).

Take `CCOC(=O)c1oc2cc(O)cc(C)c2c(=O)c1-c1cscn1`: the inhibition was 5.2% (inactive). With `CCN(Cc1ccncc1)Cc1nc(Cc2ccccc2Cl)no1`, the inhibition is -13.8% (inactive).

`N/C(=N\OC(=O)/C=C/c1ccccc1)c1ccc(Br)cc1`: the inhibition is -5.01% (inactive). For the compound `N/C(=N\OC(=O)c1ccc(Br)o1)c1ccccn1`, the inhibition is -4.88% (inactive).

Regarding `CCOC(=O)c1c(O)c2c([nH]c1=O)CCCC2`, the inhibition was 2.81% (inactive).

On to `Cc1ccc2c(c1)c1c3n2CCCN(Cc2ccccc2)C3CCC1` (configuration not stated), for which the inhibition is 3.99% (inactive). Take `O=C(CN1C(=O)C2CCc3[nH]c4ccccc4c3C2C1=O)N1CCCC1` (configuration not stated): the inhibition was -14.6% (inactive).

With `COc1ccc(CNCCC(c2ccc(F)cc2)c2ccc(OC(C)C)cc2)cc1OC` (configuration not stated), the inhibition is 57.6% (active). Turning to `C[C@H](NC(=O)OC(C)(C)C)C(=O)NCC1CCC(C(=O)O)CC1` (some centres not stated), the inhibition was -0.108% (inactive). In the case of `CC(=O)OCC#CCSc1nc2ccccc2n1C`, the inhibition was -0.59% (inactive). The result for `O=C(CCCCCCCC(=O)c1ccccc1)c1ccccc1` reads 2.66% (inactive).

`C#CCN1C(=O)C(O)(c2c(C)[nH]c3ccccc23)c2ccccc21` (configuration not stated): the inhibition was -11.1% (inactive). As for `Nc1cccc2nc3ccccc3cc12`, the inhibition was 99.5% (active). The result for `COc1cc(/C=C/C(=O)N2CCCC2)cc(OC)c1OC` reads -3.32% (inactive). As to `COc1ccc(C(=O)C2CCCCC2=O)cc1` (configuration not stated), the inhibition is -11.5% (inactive). On to `CC(=O)C1=C(Nc2ccc(C)cc2)CC(C)(O)C(C(C)=O)C1c1ccco1` (configuration not stated), for which the inhibition is -76.2% (inactive).

Consider `COc1ccc(-c2[nH]ncc2CN(CCO)Cc2cccs2)c(F)c1`, for which the inhibition was -3.67% (inactive). With `Clc1ccc(CCNc2ncnc3nc[nH]c23)cc1`, the inhibition is 1.95% (inactive). Consider `CCN(Cc1cnn(C)c1)Cc1nc(C(c2ccccc2)c2ccccc2)no1`, for which the inhibition is 1.94% (inactive).

As for `CCOc1ccc2oc(-c3ccccc3)c(C(=O)O)c2c1`, the inhibition was -1.63% (inactive). Take `CCOc1cc2oc(=O)c3c(c2cc1Cl)CCC3`: the inhibition is -1.74% (inactive).

Regarding `Nc1ncnc2c1ncn2C1OC(CO)C(O)C1O` (configuration not stated), the inhibition is -0.087% (inactive).

Turning to `CCOC(=O)c1cc2c(nc1N)CC(C)(CC)OC2` (configuration not stated), the inhibition was -11.6% (inactive). With `COc1ccc(CNC(=O)C2CCN(C(=O)[C@@H](CC(C)C)NC(=O)OC(C)(C)C)CC2)cc1`, the inhibition is 2.06% (inactive). In the case of `COc1ccc2[nH]c(=O)c3c(c2c1)OC(C)(C)C=C3`, the inhibition was -5.72% (inactive). As for `OC(CCCN1CCCCC1)(c1ccccc1)c1ccccc1`, the inhibition is 10.1% (inactive). For `Cc1oc2cc(O)cc(O)c2c(=O)c1-c1ccc2c(c1)OCCCO2`, the inhibition is 3.6% (inactive). On to `COc1ccccc1OS(=O)(=O)c1ccc(NC(C)=O)cc1`, for which the inhibition is 3.22% (inactive). `CC(C)c1ccc(NC(=O)CNS(=O)(=O)c2ccc(F)cc2)cc1`: the inhibition was 3.93% (inactive). The result for `COc1cccc(N2C(=O)CC(c3c[nH]c4ccccc34)C2=O)c1` (configuration not stated) reads -22.5% (inactive). Regarding `CNCCCN1c2ccccc2CCc2ccccc21`, the inhibition was -18.4% (inactive). The result for `COC(=O)c1cc(-c2c(C)oc3cc(OC)ccc3c2=O)c(C)o1` reads 2.67% (inactive). Turning to `OCCN1CCN(CCCN2c3ccccc3Sc3ccc(C(F)(F)F)cc32)CC1`, the inhibition is 65.2% (active). The result for `COC(=O)c1ccc(OCCCCN2CC(C)OC(C)C2)cc1` (configuration not stated) reads -1.97% (inactive); that for `COc1ccc2[nH]c(CN3CCN(CC(C)C)C(CCO)C3)c(C)c2c1` (configuration not stated), -14.8% (inactive). In the case of `COc1ccc(Br)cc1C(=O)Nc1ccc(C(=O)O)cc1`, the inhibition was -5.54% (inactive). As for `O=c1c(-c2ccc3c(c2)OCCO3)coc2cc(OC3OC(CO)C(O)C(O)C3O)ccc12` (configuration not stated), the inhibition is 2.13% (inactive).

In the case of `CN1C(=O)NC(c2ccc(O)cc2)C2=C1CN(c1cccc3ccccc13)C2=O` (configuration not stated), the inhibition is -2.34% (inactive). Turning to `Cc1oc2c(CN3CCCC3)c(O)ccc2c(=O)c1-c1ccc(Cl)cc1`, the inhibition was 2.93% (inactive). For the compound `CCOC(=O)c1ccc(N2C(=O)C(CC(N)=O)N(CCc3ccc(OC)c(OC)c3)C2=S)cc1` (configuration not stated), the inhibition is 3.53% (inactive). In the case of `COc1ccc(C2CC(c3ccc([N+](=O)[O-])cc3)=NN2C(=O)c2ccccc2)cc1OC` (configuration not stated), the inhibition was -4.95% (inactive).

Consider `CC1(C)CC(=O)C(C(=O)CCCCC(=O)C2C(=O)CC(C)(C)CC2=O)C(=O)C1`, for which the inhibition is -11.5% (inactive). In the case of `CCc1oc2ccccc2c1C(=O)c1cc(Br)c(O)c(Br)c1`, the inhibition was -13.4% (inactive). The same measure for `O=C(COc1ccccc1)Nc1ccc2c(c1)C(=O)N(CC1CCCO1)C2=O` (configuration not stated): -9.17% (inactive); for `Cn1c2ccc(CC(=O)O)cc2c2cc(CC(=O)O)ccc21`: -173% (inactive). The result for `CC(=O)N(CCC(Cc1ccccc1)c1ccc2c(c1)OCO2)Cc1ccc(Cl)cc1` (configuration not stated) reads 16.3% (inactive); that for `CN(C)CCCN1c2ccccc2Sc2ccc(Cl)cc21`, 68.5% (active); that for `Cc1nc2cc3ccccc3cc2c(=O)[nH]1`, -5.13% (inactive). Regarding `Cc1nc(N[C@@H](Cc2c[nH]c3ccccc23)C(=O)O)c2oc3ccccc3c2n1`, the inhibition is -19.8% (inactive). For the compound `CCC(C)NCCOCCOc1ccc(Cl)cc1Br` (configuration not stated), the inhibition is 9.51% (inactive).

Take `O=C(Nc1nc2ccccc2s1)c1ccc(F)cc1`: the inhibition is 4.49% (inactive).

As to `CC(C)CC1c2[nH]c3ccccc3c2CCN1C(=O)CCC(=O)N(C)C` (configuration not stated), the inhibition was -3.31% (inactive). As for `COc1ccc2c(C=O)cn(C)c2c1`, the inhibition was -1.85% (inactive). The result for `COc1ccc(CCNc2ncnc3c2[nH]c2cc(OC)c(OC)cc23)cc1OC` reads 68.2% (active); that for `CC(C)OC(=O)C1C2C=CC3(CN(CC4CCCO4)C(=O)C13)O2` (configuration not stated), -7.36% (inactive).

For the compound `CC(=O)c1cccc2c(O)c(C3=Nc4ccccc4C3=O)[nH]c12`, the inhibition was -6.23% (inactive).

Consider `O=[N+]([O-])c1ccc2cn[nH]c2c1`, for which the inhibition was -3.19% (inactive).

`CCc1cccc(OC2OC(CO)C(O)C(O)C2NC(C)=O)c1` (configuration not stated): the inhibition was -3.23% (inactive). As to `Nc1ccc2nc(Cc3ccccc3)[nH]c2c1`, the inhibition is 33.4% (inactive). On to `CCn1c(N2CCN(CC(=O)c3c(C)n(C)c4ccc(OC)cc34)CC2)nc2c1c(=O)[nH]c(=O)n2C`, for which the inhibition was -1.17% (inactive). In the case of `NC(N)=N/N=C/c1cccc(Cl)c1Cl`, the inhibition is 18.4% (inactive).

In the case of `C=C(C)COc1ccc(-c2n[nH]c(C)c2-c2ccc(OC)cc2)c(O)c1`, the inhibition is 17.8% (inactive). `CC1(C)CC(=O)C2=C(C1)c1c(ccc3ccccc13)NC2c1ccco1` (configuration not stated): the inhibition was -27.1% (inactive).

For the compound `COc1cccc(=O)c2c(C)n(CC(=O)c3ccccc3)c(C)c12`, the inhibition is -138% (inactive). Turning to `O=C(/C=C/c1c[nH]c2ccccc12)c1cccc2ccccc12`, the inhibition is -25.7% (inactive). `CCOC(=O)c1cnc2ccccc2c1NCCO`: the inhibition is 10.9% (inactive).

As for `CC(=O)C1=C(NC(=O)c2ccc(C(F)(F)F)cc2)C[C@@H]2[C@H]1C2(C)C`, the inhibition is 4.2% (inactive). On to `CCC(=O)Oc1ccc(/C(CC)=C(\CC)c2ccc(OC(=O)CC)cc2)cc1`, for which the inhibition is -4.46% (inactive). Take `Cc1ccc2c(c1)C(O)(CC(=O)/C=C/C=C/c1ccccc1)C(=O)N2` (configuration not stated): the inhibition is -10.7% (inactive). For `O=[N+]([O-])c1cc(/C=N/n2cnnc2)ccc1N1CCCC1`, the inhibition is -0.23% (inactive).

With `CCc1nc2ccccc2c(NC(=O)CN2CC(C)CC(C)C2)c1C` (configuration not stated), the inhibition was -5.82% (inactive).

For `COc1cc(C2NCCc3c2[nH]c2ccccc32)ccc1OC(C)C` (configuration not stated), the inhibition was 1.55% (inactive). The result for `NCCOc1ccccc1OCCN` reads 2.09% (inactive); that for `CCC(=O)Oc1ccc(C(=O)Nc2ccc([N+](=O)[O-])cc2)cc1`, 3.79% (inactive). `CN1C(=O)C(O)(CC(=O)/C=C/C=C/c2ccccc2)c2ccccc21` (configuration not stated): the inhibition is -13.6% (inactive). For `COCCCNc1nc2c([nH]1)c(=O)[nH]c(=O)n2C`, the inhibition was -1.14% (inactive).

`O=C1c2cccc3cccc(c23)C(=O)N1c1ccccn1`: the inhibition is -4.1% (inactive). The same measure for `COc1cccc(/C=C/C(=O)c2c(O)cc(C)oc2=O)c1O`: -38.5% (inactive); for `CN(Cc1ccccc1)CC(O)COc1ccc(CNCc2cccnc2)cc1` (configuration not stated): 25.5% (inactive); for `CN1CCN(CCCN2c3ccccc3Sc3ccc(C(F)(F)F)cc32)CC1`: 67.4% (active). The result for `CC(C)CC(NC(=O)c1cccc(Cl)c1)C(=O)O` (configuration not stated) reads -8.58% (inactive). With `CN(C)CCOc1ccccc1Cc1ccccc1`, the inhibition was 1.84% (inactive). The same measure for `COc1ccc(CN(CCC(c2ccccc2)c2ccc(OC(C)C)cc2)C(=O)CCl)cc1OC` (configuration not stated): 28.8% (inactive). For `COC1(C)CC2C(CC1OC(=O)c1cc([N+](=O)[O-])cc([N+](=O)[O-])c1)C2(C)C` (configuration not stated), the inhibition was 2.54% (inactive).

`CCOc1ccc(C(=O)Nc2ccc(N3CCN(C(C)=O)CC3)cc2)cc1[N+](=O)[O-]`: the inhibition is -3.31% (inactive). Consider `Cc1cccc(-n2c(Cc3ccccc3)n[nH]c2=S)c1`, for which the inhibition was -6.53% (inactive). Regarding `C[C@]12CC[C@@H]3c4ccc(O)cc4CC[C@H]3[C@@H]1C[C@@H](O)[C@@H]2O[C@@H]1O[C@H](C(=O)O)[C@@H](O)[C@H](O)[C@H]1O`, the inhibition is 5.26% (inactive).

With `CCOc1ccc(C(=O)NCC2(c3ccccc3)CCOCC2)cc1`, the inhibition was -5.73% (inactive).
